# Inconclusive results are not listed. Where a call stands in place of a potency, no number is given. Unmarked numbers belong to inactive results. Activity calls are given as the source filed them. The call rests on the fitted dose curve; in most records, active means well fitted inhibition curve with a large enough effect; inconclusive means small, poorly fitted or top-dose-only effect; inactive means flat fitted curve, though single readings scatter. Numbered stars: 1 amine (or outer) side, 2 acyl side, 3 side chain; on linkers, the order of the positions; unused ones are H or OH. Bridge positions count the residues as written; N and C are the ends. Square brackets hold non-standard residues; d marks the D form. Peptide text beside a SMILES is read from it. I, II: the chains in the order shown. Actinocin(9to1) = Cc1c2oc3c(C)ccc(C(=O)[*:1])c3nc-2c(C(=O)[*:2])c(N)c1=O; NMeV = CN[C@H](C(=O)O)C(C)C; Sar = CNCC(=O)O
# Experiments:
# [1] = qHTS profiling for inhibitors of Plasmodium falciparum proliferation (AID 504749); further: nearly all actives have a fitted effect of over 60% in size; details: P. falciparum in erythrocytes, SYBR Green DNA, 72 h
# In short: (§1)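 Fluorescence of SYBR Green-bound parasite DNA, read at 485/535 nm, served as the growth measure. Infected erythrocytes were cultured with compound 72 h; artemisinin (0.29 uM) and DMSO wells defined the normalization range.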
# 3D7 = assay: as above; details: P. falciparum in erythrocytes, SYBR Green DNA, 72 h; series mostly up to 28.7 µM
# In short: as §1
# 7G8 = assay: as above; details: P. falciparum in erythrocytes, SYBR Green DNA, 72 h; series mostly up to 28.7 µM
# In short: as §1
# AA1029 = assay: as above; details: P. falciparum in erythrocytes, SYBR Green DNA, 72 h; series mostly up to 28.7 µM
# In short: as §1
# AS120 = assay: as above; details: P. falciparum in erythrocytes, SYBR Green DNA, 72 h; series mostly up to 28.7 µM
# In short: as §1
# [2] = at 28.7 µM (top of the series), parasite line A
# [3] = at 28.7 µM (top of the series), parasite line B
# [4] = at 12.8 µM (top of the series), parasite line A
# [5] = at 12.8 µM (top of the series), parasite line B
# Potency means the concentration at half of the fitted maximal effect.
Structure (SMILES),"activity, negative = inhibition [1, 2] [%]","activity, negative = inhibition [1, 3] [%]",Potency (3D7),Potency (7G8),Potency (AA1029),Potency (AS120),Potency ([1]; parasite line A),Potency ([1]; parasite line B),"activity, negative = inhibition [1, 4] [%]","activity, negative = inhibition [1, 5] [%]"
CC1(C)CCC(NC(=O)[C@@H](N)CCC(=O)O)CC1,2.48,10.3,inactive,inactive,inactive,inactive,–,–,–,–
OC(CCN1CCCCC1)(c1ccccc1)c1ccccc1,0.409,-16.8,inactive,11.2 µM (active),7.94 µM (active),11.2 µM (active),–,–,–,–
COc1ccc(/C=C/C(=O)c2ccc(OC)cc2OC)cc1,–,–,10 µM (active),5.01 µM (active),6.31 µM (active),8.91 µM (active),3.16 µM (active),8.91 µM (active),–,–
"Cc1c2oc3c(C)ccc(C(=O)N[C@@H]4C(=O)N[C@H](C(C)C)C(=O)N5CCC[C@H]5C(=O)N(C)CC(=O)N(C)[C@@H](C(C)C)C(=O)O[C@@H]4C)c3nc-2c(C(=O)N[C@@H]2C(=O)N[C@H](C(C)C)C(=O)N3CCC[C@H]3C(=O)N(C)CC(=O)N(C)[C@@H](C(C)C)C(=O)O[C@@H]2C)c(N)c1=O (I: T[dV]P[Sar][NMeV] / II: T[dV]P[Sar][NMeV]; ester I:1-I:C, II:1-II:C; linker I:N-II:N via Actinocin(9to1))",–,–,0.0056 µM (active),0.0013 µM (active),0.0045 µM (active),0.0045 µM (active),0.0035 µM (active),0.0063 µM (active),–,–
Cc1cc(N)c2cc(NC(=O)Nc3ccc4nc(C)cc(N)c4c3)ccc2n1,–,–,7.08 µM (active),2.24 µM (active),14.1 µM (active),12.6 µM (active),8.91 µM (active),11.2 µM (active),–,–
CCCCCCC[N+](CC)(CC)CCCCc1ccc(Cl)cc1,–,–,1.41 µM (active),0.631 µM (active),2 µM (active),2.51 µM (active),1.78 µM (active),2.24 µM (active),–,–
NC(CO)(CO)CO,6.7,-0.553,inactive,inactive,inactive,inactive,–,–,–,–
O=C(O)CNC(=O)c1ccccc1,-0.717,10.3,inactive,inactive,inactive,inactive,–,–,–,–
Nc1cc(Cl)c(NC2=NCCN2)c(Cl)c1,18.9,15.3,inactive,inactive,inactive,inactive,–,–,–,–
O=C1c2ccccc2C(=O)C1c1ccccc1,–,–,inactive,inactive,inactive,inactive,–,–,17.2,11.5
CC(=O)Oc1ccc(C(c2ccc(OC(C)=O)cc2)c2ccccn2)cc1,0.325,3.02,inactive,inactive,inactive,inactive,–,–,–,–
Cc1cc(=O)n(-c2ccccc2)n1C,5.57,10.3,inactive,inactive,inactive,inactive,–,–,–,–
Cc1ccnc(NS(=O)(=O)c2ccc(N)cc2)n1,–,–,inactive,inactive,inactive,inactive,–,–,9.46,-14.9
Cc1c(C(N)=O)cc([N+](=O)[O-])cc1[N+](=O)[O-],-7.97,-2.31,inactive,inactive,inactive,inactive,–,–,–,–
CC(C)(Oc1ccc(Cl)cc1)C(=O)O,5.47,14.8,inactive,inactive,inactive,inactive,–,–,–,–
O=S1(=O)c2cccc3cccc(c23)N1CCCN1CCN(c2ccc(F)cc2)CC1,7.63,-0.586,inactive,12.6 µM (active),inactive,inactive,–,–,–,–
CC(=O)Nc1c(I)cc(I)c(C(=O)O)c1I,6.87,14.3,inactive,inactive,inactive,inactive,–,–,–,–
C[C@H]1C[C@H]2[C@@H]3CCC4=CC(=O)C=C[C@]4(C)[C@@]3(Cl)[C@@H](O)C[C@]2(C)[C@@]1(O)C(=O)CO,2.21,13.1,inactive,–,inactive,inactive,–,–,–,–

Structure (SMILES),"activity, negative = inhibition [1, 2] [%]","activity, negative = inhibition [1, 3] [%]",Potency (3D7),Potency (7G8),Potency (AA1029),Potency (AS120),Potency ([1]; parasite line A),Potency ([1]; parasite line B),"activity, negative = inhibition [1, 4] [%]","activity, negative = inhibition [1, 5] [%]"
CC(C)COC(=O)OCN1C(=O)CN(CCN2CC(=O)N(COC(=O)OCC(C)C)C(=O)C2)CC1=O,4.43,8.61,inactive,inactive,inactive,inactive,–,–,–,–
Cc1c(C)n(Cc2ccccc2)c2ccc(C(=O)OCCN(C)C)cc12,11.1,-2.16,inactive,–,inactive,inactive,–,–,–,–
CC(C)(C(=O)c1cccnc1)c1cccnc1,–,–,inactive,–,inactive,inactive,–,–,-8.96,-23.5
C#C[C@]1(O)CC[C@H]2[C@@H]3CCc4cc(OC5CCCC5)ccc4[C@H]3CC[C@@]21C,-10.1,-11.7,inactive,–,inactive,–,–,–,–,–
N[C@H](Cc1c[nH]c2ccccc12)C(=O)O,7.64,6.56,inactive,–,inactive,inactive,–,–,–,–
CCN1CCCC1=O,3.13,11.2,inactive,–,inactive,inactive,–,–,–,–
COCc1c(C(C)C)nc(C(C)C)c(/C=C/[C@@H](O)C[C@@H](O)CC(=O)O)c1-c1ccc(F)cc1,-9.49,-12.9,inactive,–,inactive,inactive,–,–,–,–
CCCCC1=NC2(CCCC2)C(=O)N1Cc1ccc(-c2ccccc2-c2nn[nH]n2)cc1,-0.908,-26.5,inactive,–,inactive,inactive,–,–,–,–
Cc1cc(O)c(C(C)C)cc1Cl,0.647,11.2,inactive,–,inactive,inactive,–,–,–,–
C[C@H]1[C@H](NC(=O)/C(=N/OC(C)(C)C(=O)O)c2csc(N)n2)C(=O)N1S(=O)(=O)O (stereo in doubt),–,–,inactive,–,inactive,inactive,–,–,1.65,14.2
CN(C)CCOc1ccccc1Cc1ccccc1,-13.9,-12.1,inactive,–,7.94 µM (active),1.78 µM (active),–,–,–,–
Oc1c(I)cc(Cl)c2cccnc12,–,–,inactive,–,–,10 µM (active),8.91 µM (active),8.91 µM (active),–,–
COc1cc2c(cc1OC)C(=O)C(CC1CCN(Cc3ccccc3)CC1)C2 (stereo unspecified),-29.4,5.51,inactive,–,–,inactive,–,–,–,–
CCCN1CCCC[C@H]1C(=O)Nc1c(C)cccc1C,9.76,10.7,inactive,–,inactive,inactive,–,–,–,–
CN1CCN(CCCN2c3ccccc3Sc3ccc(S(=O)(=O)N(C)C)cc32)CC1,–,–,–,0.891 µM (active),inactive,–,–,–,5.01,-5.83
CC(C)(CO)[C@@H](O)C(=O)NCCCO,10.4,-1.02,inactive,inactive,inactive,inactive,–,–,–,–
CCN1CCC[C@H]1CNC(=O)c1c(OC)ccc(Br)c1OC,12.1,10,inactive,inactive,–,inactive,–,–,–,–
N[C@@H](Cc1cnc[nH]1)C(=O)O,3.46,9.36,inactive,inactive,inactive,inactive,–,–,–,–

# Source: PubChem BioAssay (NCATS)
